Here are results for 14 molecules from PubChem BioAssay (NCI).

Holding throughout (assay): NCI-60 one-dose screen, 48 h (100 = growth as untreated, 0 = no growth, -100 = all killed)
What all share (conditions): 10 µM

The test system of experiment [1] is SR leukemia.
The test system of experiment [2] is OVCAR-8 ovarian.
Experiment [3] has as its system OVCAR-5 ovarian.
Experiment [4] relates to OVCAR-4 ovarian.
Experiment [5] concerns SK-OV-3 ovarian.
Experiment [6] concerns IGROV1 ovarian.
The test system of experiment [7] is OVCAR-3 ovarian.
Experiment [8] deals with HS 578T breast.
For experiment [9], the system named is NCI/ADR-RES ovarian.

Structures are written as SMILES. This is part of a sample that, as a whole, favours compounds with a hit. Of some 83,000 tested, about 20% had one in any assay.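 Negative percent growth values reflect cell death: -40 means 40% of the cells present at the start died, and -100 means all died.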 Unmarked numbers belong to inactive results. The source made the active and inactive calls. The calls were made as follows: active = growth percent below 10; inactive = the rest.

For `O=C1/C=C/[C@@H](O)[C@@H]2C[C@@H](O)C[C@H]2/C=C/CCC[C@H](CCc2ccc(NC(=S)Nc3ccc4c(c3)C(=O)OC43c4ccc(O)cc4Oc4cc(O)ccc43)cc2)O1`, the growth is 6.14% (active) in experiment [1]; 10.5% in experiment [2]; 17.9% in experiment [3]; 23.4% in [4]; 32.1% in experiment [5]; 25.7% in experiment [6]. Also, the values for the growth in [7], in experiment [8] and in experiment [9] were -0.249% (active), 39.8% and 10.9%, respectively.
As for `CCN(CC)CCCOc1cccc2c1C(=O)c1cccc(OCCCN(CC)CC)c1C2=O`, the growth in experiment [1] was 3.15% (active); in experiment [2], 28.1%; in experiment [3] it was 55.8%; in [4], 32.9%; in experiment [5], 41.5%; in [6], 25.8%. Further, the growth was 35% in [7], 58.4% in experiment [8] and 35.3% in [9].
For the molecule `O=C(CI)OCC(COC(=O)CI)OC(=O)CI`, the growth is -12.9% (active) in experiment [1]; 97.9% in experiment [2]; 104% in experiment [3]; 64% in experiment [4]; 119% in [5]; -57.1% (active) in [6]. In addition, the results for the growth in [7], in experiment [8] and in experiment [9] were 72.2%, 97.4% and 95.6%, respectively.
As to `Cc1cc(O)ccc1C1=NN(c2ccc(S(C)(=O)=O)cc2)C(=O)CC1`, the growth in experiment [1] is 12.3%; in experiment [2], 92.3%; in experiment [3], 98.1%; in experiment [4], 98%; in experiment [5] it was 85%; in [6], 43.5%. Further, the growth was 65.1% in experiment [7], 86.9% in [8] and 40.6% in experiment [9].
With `Cc1c(O)c(=O)ccn1C1CCC(CC2CCC(n3ccc(=O)c(O)c3C)CC2)CC1` (stereo not drawn), the growth in [1] is 41.8%; in [2], 33.5%; in [3] it was 54.5%; in experiment [4], 32.2%; in experiment [5] it was 49.9%; in experiment [6], 32.5%. The figures for the growth in experiment [7], in [8] and in experiment [9] were 28.3%, 21.9% and 83%, respectively.
In the case of `CC1=CC2C(C(O)CC3(C)C2CC(C)C32OCOC23COCO3)C2(C)C/C(=C/O)C(=O)C=C12` (stereo not drawn), the growth in experiment [1] is -38.8% (active); in [2] it was 43.8%; in experiment [3] it was 63.2%; in experiment [4], 35.8%; in experiment [5], 48.5%; in experiment [6] it was 70.9%. In addition, the growth was 10.8% in experiment [7], 83.4% in experiment [8] and 17.3% in experiment [9].
Take `COc1ccc(-c2nn(-c3cccc(Cl)c3)cc2-c2cc(-c3ccccc3)[nH]c(=O)c2C#N)cc1`: the growth is 64.8% in experiment [1]; 26.3% in experiment [2]; 94.1% in experiment [3]; 31% in experiment [4]; -47.3% (active) in experiment [5]; 49.4% in experiment [6]. In addition, the values for the growth in [7], in experiment [8] and in [9] were 25.8%, 23.5% and 37.8%, respectively.
`COc1ccc(-c2cc(-c3ccc(OC)c(OC)c3)nc(SCCCC(=O)NO)n2)cc1`: the growth was 15.1% in experiment [1]; 10.4% in experiment [2]; 15.9% in [3]; 13.1% in experiment [4]; -21.3% (active) in [5]; -25.1% (active) in experiment [6]. Moreover, the growth is -24% (active) in [7], 4.08% (active) in experiment [8] and -34.7% (active) in experiment [9].
On to `COc1ccc(-c2nn(-c3cccc(Cl)c3)cc2-c2cc(-c3ccccc3)nc(N)n2)cc1`, for which the growth in experiment [1] is 11.3%; in experiment [2] it was 67.9%; in experiment [3], 59%; in experiment [4] it was 56.1%; in [5], 98.5%; in [6], 83.7%. Further, the values for the growth in experiment [7], in experiment [8] and in [9] were 72.2%, 62% and 53.3%, respectively.
`O=C(COc1cccc(/C=C2\CSc3ccc(Cl)cc3C2=O)c1)c1ccc(Cl)cc1`: the growth in experiment [1] is -3.18% (active); in [2], 66.9%; in [3] it was 86.7%; in experiment [4] it was 75%; in [5], 86.2%; in experiment [8] it was 93%. For the same molecule, in [9], the growth is 72.8%.
In the case of `COc1ccc(-c2nn(-c3cccc(Cl)c3)cc2-c2c(C#N)c(=O)n3[nH]c(-c4ccc(C)cc4)nc3c2C#N)cc1`, the growth in [1] was 1.64% (active); in experiment [2], 14.3%; in [4], 57.1%; in experiment [5], 55.7%; in experiment [6] it was 38.5%; in experiment [7], 97%. Further, the growth is 43.4% in [8] and 51.2% in experiment [9].
Take `CC(C)(C)OC(=O)N1CCc2c(sc3ncnc(N/N=C/c4cccc(Br)c4)c23)C1`: the growth in [1] was 29.4%; in [2], 46.6%; in experiment [3], 70.5%; in experiment [4] it was 54.9%; in experiment [5] it was 62.2%; in experiment [6], 43.9%. In addition, the growth in [7] was 61.5%; in experiment [8] it was 71.2%; in experiment [9] it was 42.1%.
For `Cc1ccc(C(=O)/C=C/c2ccccc2)s1`, the growth in [1] is 88.3%; in experiment [2] it was 111%; in experiment [3], 110%; in experiment [4], 133%; in experiment [5], 130%; in [6], 79.4%. In addition, the growth in [7] was 89.6%; in experiment [8] it was 106%; in experiment [9] it was 113%.
Turning to `N#CC1=CC2CN(Cc3ccccc3)C1C1C(=O)N(c3ccccc3)C(=O)C21` (stereo not drawn), the growth in [1] was 93.4%; in experiment [2], 98.2%; in experiment [3], 101%; in [4], 93.2%; in experiment [5] it was 97%; in [6] it was 103%. Also, the growth in [7] is 111%; in experiment [8] it was 101%; in experiment [9], 91.6%.
